High-throughput results (PubChem BioAssay)
A selection: hits, their analogues and other compounds. The true share with any hit is near 2.2%.
Myeloid diff MLP: promotes myeloid progenitor differentiation. ER-HoxA9 myeloid progenitors, lysozyme-GFP differentiation, flow cytometry. calls only at 10 µM. 360,000 compounds, 1% hits. AID 624256;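 active = normalized GFP-positive differentiation at or above the plate's own cutoff, the solvent-only control mean plus 3 SD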;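 note: cells exposed to compound for four days before flow analysis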
CRFBP-R2 block: blocks CRF-induced signaling of the CRF-BP/CRF-R2 complex | AID 588475 | HEK293 CRF-R2/CRF-BP, CRF-induced calcium fluorescence | 350,000 compounds, 0.59% hits | inhibition, % at 11.8 µM;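 active = inhibition of the ligand-induced calcium signal above about 50% at the single tested concentration, limit read from the data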
RTF Ca sens act: cardiac RTF calcium sensitization; P19429+P45379; IANBD-labeled TnC RTF fluorescence at EC20 calcium; 0% EC20 calcium, 100% full calcium; activation, % at 7.2 µM; 340,000 compounds, 0.24% hits; AID 493008;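 active = activation above the mean over all tested compounds plus 3 SD, cut at about 30% in these data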;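 note: rise in fluorescence read as greater calcium sensitivity of cardiac thin filaments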
CRFR2-BP ag: agonists of human CRF-binding protein/CRF-R2 receptor complex; activation, % at 13.2 µM; 350,000 compounds, 0.46% hits; HEK293 CRF-R2/CRF-BP, calcium dye fluorescence (FLIPR); percent of saturating CRF peptide response;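 active = activation of at least 50%, plus an integration ratio under a set limit after plate pattern correction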;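 note: plate controls were neutral control wells without compound for no effect and CRF at EC100 for full effect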
Cardiac RTF inh: cardiac RTF calcium desensitization. P19429+P45379. IANBD-labeled cardiac RTF, Ca2+ fluorescence. inhibition, % at 7.15 µM. 340,000 compounds, 0.12% hits. AID 493244;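 active = inhibition above the mean inhibition of all tested compounds plus 3 SD, cut at about 17% in these data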;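 note: assay run at fixed EC70 calcium of 1.6 mM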
Myeloid diff: compounds promoting myeloid differentiation | shares compounds with Myeloid diff MLP | ER-HoxA9 myeloid progenitors, GFP/Mac1 double-positive flow | calls only | 2,300 compounds, 2% hits | AID 651706;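 active = share of green or green-and-red cells above 9 and 9% in run 1 or 4 and 3% in run 2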
GFP autofluor: counter-screen for myeloid differentiation promoters: compound fluorescence; shares compounds with Myeloid diff MLP; ER-HoxA9 myeloid progenitors, no estrogen, GFP autofluorescence flow cytometry; vehicle wells 0%, positive control 100%; fluorescence response, % (no concentration beside the values); 2,300 compounds, 7.4% hits; AID 651707;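 active = over 5% cells positive for green fluorescent reporter, or over 2% positive for both it and APC stain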;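 note: range taken on the double positive population between DMSO and positive control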
* = called active by the depositor; i = inactive; . = no result shown; + = active, no number.

SMILES	Myeloid diff MLP	CRFBP-R2 block	RTF Ca sens act	CRFR2-BP ag	Cardiac RTF inh	Myeloid diff	GFP autofluor
CCN1C(=O)C(=O)N(CC(=O)Nc2ccccc2OC(F)F)C1=O	i	3	0	0	0	.	.
Cc1ccc(NS(=O)(=O)c2cc(C(=O)Nc3cccnc3)ccc2C)cc1	i	-41	2	0	-11	.	.
CCCCn1c(NS(=O)(=O)c2ccccc2)c(S(=O)(=O)c2ccc(C)cc2)c2nc3ccccc3nc21	i	-40	-1	-2	-4	.	.
COCCCNc1nc2ccccc2nc1NS(=O)(=O)c1cccc(Cl)c1	i	14	3	-1	-11	.	.
CCCCCC(=O)NNC(=O)c1ccc(-c2ccccc2)cc1	i	17	-6	-2	-8	.	.
Cc1ccc(Oc2ccc(-c3nc(N)nc(N)n3)cc2)cc1	+	-29	12	3	-8	i	0
CC(C)NC(=O)CC(=O)N/N=C\c1ccccc1C(=O)O	i	-14	1	0	1	.	.
c1csc(-c2noc(COc3ccc4c(c3)CCCC4)n2)c1	i	-7	6	7	5	i	0
Cn1c(CCN2CCN(c3ccccn3)CC2)nc2cc(NC(=O)COc3ccccc3)ccc21	i	8	2	0	-9	.	.
Cn1cccc1C(=O)NCCc1ccccc1	.	-4	9	0	-5	.	.
O=C1NC(=O)c2cc(NC(=O)C3CCCO3)ccc21 (stereo not drawn)	i	-5	4	-3	-4	i	0
CC1Cc2ccccc2N1C(=O)Cn1nnc(-c2ccccc2NC(=O)C2CCC2)n1 (stereo not drawn)	i	3	5	-2	-6	i	1
O=C(Nc1ccccc1)/C(=C/c1cccc(Br)c1)NC(=O)c1ccco1	+	-5	2	-3	-2	i	0
O=C(CSc1nc2ccc(F)cc2c(=O)n1-c1ccccc1)Nc1ccc2c(c1)CCC2	+	.	.	.	.	i	0
N#C/C(=C/c1ccc(-c2ccc([N+](=O)[O-])cc2)o1)c1nnc(N2CCOCC2)n1-c1ccccc1	+	-164	-2	176*	-5	i	4
O=c1c2c(nc3n1CCCCC3)-c1ccccc1CC21CCCCC1	i	-30	1	3	-19	i	0
COc1ccc(N(CC(=O)NC2CCCC2)C(=O)Cn2nnc(-c3ccc(C)cc3)n2)cc1OC	i	8	2	-1	-4	i	1
CC1(C)O[C@@H]2C[C@H]3[C@@H]4C[C@H](F)C5=CC(=O)CC[C@]5(C)[C@H]4[C@@H](O)C[C@]3(C)[C@]2(C(=O)CO)O1	i	-14	2	-2	12	i	0
COCC(=O)Nc1c(C(=O)Nc2cccc(OC)c2)oc2ccccc12	i	-11	-3	-6	-1	i	0
CCCC(=O)N1CCCC1(C)C(=O)Nc1ccc(-n2cncn2)cc1 (stereo not drawn)	i	.	.	.	.	.	.
COc1cc(CNc2ccc3[nH]c(=O)[nH]c3c2)ccc1OCc1ccc(F)cc1	i	-10	1	-1	1	i	0
CCC(CC)c1nnc(NC(=O)C2CC(=O)N(C3CCCC3)C2)s1 (stereo not drawn)	i	-6	1	1	-7	.	.
COC(=O)c1c[nH]n2c(=O)cc(CCl)nc12	i	14	-4	0	-3	.	.
Nc1nc(-c2ccc(F)cc2)cc(C(F)(F)F)n1	i	23	-12	-5	0	i	1
O=C(O)COc1ccc(C(=O)Cc2ccc3c(c2)OCCCO3)c(O)c1	i	-7	7	-1	-14	i	0
SMILES	Myeloid diff MLP	CRFBP-R2 block	RTF Ca sens act	CRFR2-BP ag	Cardiac RTF inh	Myeloid diff	GFP autofluor
CC(C)c1cccc(C(C)C)c1NC(=O)CN1CCCC1	i	5	-3	0	-10	.	.
Cc1ccc(C(=O)NC(=S)c2c(C)cc3ccccn23)cc1	+	10	.	3	.	i	11*
CCn1c(=O)n(CC(=O)N(C)Cc2ccccc2)c(=O)c2ccccc21	+	-13	3	1	-10	i	0
COc1ccc(C(C)(O)c2nc(-c3ccc(F)cc3OC)cs2)cc1 (stereo not drawn)	i	.	.	.	.	i	0
COc1ccccc1OCc1ccc(C(=O)NN)cc1	i	26	-9	0	-20	i	0
O=C(c1ccc(S(=O)(=O)c2ccccc2Cl)c([N+](=O)[O-])c1)N1CCCCCC1	+	-14	-3	0	9	i	0
COc1cccc(-c2sc3ccccc3c2-c2ccc(OCCN3CCCCC3)cc2)c1	i	-17	5	2	1	i	0
O=C(O)CC1(CC(=O)Nc2ccc(C(F)(F)F)cc2)CCCC1	.	29	-2	-5	-7	.	.
c1ccc(NC2=Nc3ccccc3CC2)cc1	+	26	10	-1	-4	i	0
O=C(Nc1ccccc1N1CCOCC1)c1ccc([N+](=O)[O-])o1	i	49	-2	-1	-5	i	0
O=C1CN(c2nc3nonc3nc2N2CCCCC2)CCN1	i	-9	0	-3	-3	.	.
COc1cc(/C=C2\NC(=S)N(C)C2=O)ccc1O	+	-13	7	5	-7	i	5.1*
COc1cc(S(=O)(=O)N2CCC(c3nc4ccccc4s3)CC2)ccc1S(=O)(=O)N1CC(C)CC(C)C1 (stereo not drawn)	i	1	1	-1	1	i	1
CCOc1ccccc1C1CC(c2cccs2)=NN1S(C)(=O)=O (stereo not drawn)	+	4	.	-1	.	i	92*
CCN1CCN(c2ccc(S(=O)(=O)N3CCCCC3)cc2NC(=O)/C=C/c2ccc(Cl)cc2)CC1	+	-7	-1	0	-8	i	16*
N#C/C(=C\c1ccc(N2CCOCC2)o1)c1ccccc1	.	35	3	6	-2	.	.
COc1ccccc1NC(C)C(=O)Nc1ccc(C(C)=O)cc1 (stereo not drawn)	i	20	-2	0	0	.	.
CC1(C)OC(=O)N(CCc2ccccc2)C1(C)O (stereo not drawn)	i	11	-1	2	0	i	0
Cc1cc(C)n(-c2nc3ccccc3nc2N2CCN(C(=O)c3ccc(F)cc3)CC2)n1	i	-27	-4	-4	1	i	0
COc1ccc(CSc2nc(CSC)cc(N3CCOCC3)n2)cc1	+	2	12	0	-13	i	0
CC(=O)N1CCN(S(=O)(=O)c2cccc(C(=O)Nc3ccccc3N3CCCCC3)c2)CC1	i	5	-16	-1	-7	.	.
